For assay [1], the target named is T1, Tyrosine-protein kinase receptor TYRO3 (Homo sapiens) (UniProt Q06418).
T1 sequence (whole entry): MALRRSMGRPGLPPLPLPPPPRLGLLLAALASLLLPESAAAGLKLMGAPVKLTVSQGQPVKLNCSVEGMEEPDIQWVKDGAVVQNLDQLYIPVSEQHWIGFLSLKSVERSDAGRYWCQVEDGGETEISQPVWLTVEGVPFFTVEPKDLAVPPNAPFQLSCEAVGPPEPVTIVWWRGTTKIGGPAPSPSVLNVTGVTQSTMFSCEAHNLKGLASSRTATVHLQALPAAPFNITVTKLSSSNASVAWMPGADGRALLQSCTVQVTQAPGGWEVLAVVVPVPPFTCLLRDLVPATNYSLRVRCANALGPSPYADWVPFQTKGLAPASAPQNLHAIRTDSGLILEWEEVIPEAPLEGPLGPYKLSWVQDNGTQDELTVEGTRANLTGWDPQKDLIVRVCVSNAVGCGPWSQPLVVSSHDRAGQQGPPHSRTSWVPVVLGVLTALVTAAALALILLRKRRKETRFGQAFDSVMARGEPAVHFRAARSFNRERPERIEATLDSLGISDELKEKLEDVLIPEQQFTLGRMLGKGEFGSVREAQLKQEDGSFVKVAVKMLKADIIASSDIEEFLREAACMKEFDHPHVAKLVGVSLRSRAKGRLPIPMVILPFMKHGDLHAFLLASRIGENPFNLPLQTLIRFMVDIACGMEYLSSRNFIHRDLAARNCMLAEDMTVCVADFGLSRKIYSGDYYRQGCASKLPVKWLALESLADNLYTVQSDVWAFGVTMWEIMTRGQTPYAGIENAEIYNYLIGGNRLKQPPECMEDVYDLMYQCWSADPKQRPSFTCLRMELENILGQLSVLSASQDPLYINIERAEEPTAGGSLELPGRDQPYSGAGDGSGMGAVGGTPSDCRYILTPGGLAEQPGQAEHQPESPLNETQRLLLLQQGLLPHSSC
Particulars: at 1 µM.

Assay [2] deals with Tyrosine-protein kinase Yes (Homo sapiens) (UniProt P07947). To be noted: at 0.1 µM.
Assay [3] has the same target. To be noted: at 1 µM.
Assay [4] has as its target T2, Tyrosine-protein kinase ZAP-70 (Homo sapiens) (UniProt P43403).
T2 sequence (whole entry): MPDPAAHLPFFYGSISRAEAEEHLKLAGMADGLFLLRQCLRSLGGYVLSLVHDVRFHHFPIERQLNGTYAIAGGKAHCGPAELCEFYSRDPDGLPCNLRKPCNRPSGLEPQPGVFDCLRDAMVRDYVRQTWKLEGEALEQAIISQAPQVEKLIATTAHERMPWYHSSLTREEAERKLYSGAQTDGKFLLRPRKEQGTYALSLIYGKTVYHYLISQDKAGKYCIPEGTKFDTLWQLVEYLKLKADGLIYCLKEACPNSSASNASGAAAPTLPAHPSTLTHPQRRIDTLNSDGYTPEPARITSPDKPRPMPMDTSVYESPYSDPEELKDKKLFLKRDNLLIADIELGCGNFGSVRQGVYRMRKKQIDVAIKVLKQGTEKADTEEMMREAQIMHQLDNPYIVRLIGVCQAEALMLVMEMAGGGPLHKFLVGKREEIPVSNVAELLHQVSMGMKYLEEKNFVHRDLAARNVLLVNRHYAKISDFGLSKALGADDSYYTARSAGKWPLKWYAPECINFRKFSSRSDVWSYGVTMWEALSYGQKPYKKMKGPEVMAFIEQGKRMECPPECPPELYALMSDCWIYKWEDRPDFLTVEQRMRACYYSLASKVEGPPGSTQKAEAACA
To be noted: at 1 µM.

Assay [5] concerns the target Serine/threonine-protein kinase B-raf (Homo sapiens) (UniProt P15056). To be noted: at 0.1 µM.
For assay [6] the target is unchanged. To be noted: at 1 µM.
Assay [7] relates to Serine/threonine-protein kinase B-raf (Homo sapiens), P15056 [V600E]. Particulars: at 0.1 µM.
Assay [8] has the same test system. Particulars: at 1 µM.
In assay [9] the target is RAF proto-oncogene serine/threonine-protein kinase (Homo sapiens) (UniProt P04049). Particulars: at 0.1 µM.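 Note: values are mean CRAF kinase inhibition from profiling of the GSK Published Kinase Inhibitor Set.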
Assay [10] concerns the target T2, Tyrosine-protein kinase ZAP-70 (Homo sapiens). Particulars: at 0.1 µM.

The structures appear in SMILES notation.

We go through 17 molecules from ChEMBL document CHEMBL1961873, “Compounds: GSK PKIS; Assays: Nanosyn kinase panel” (2012).

Serine/threonine-protein kinase B-raf (Homo sapiens), sequence (P15056 whole entry): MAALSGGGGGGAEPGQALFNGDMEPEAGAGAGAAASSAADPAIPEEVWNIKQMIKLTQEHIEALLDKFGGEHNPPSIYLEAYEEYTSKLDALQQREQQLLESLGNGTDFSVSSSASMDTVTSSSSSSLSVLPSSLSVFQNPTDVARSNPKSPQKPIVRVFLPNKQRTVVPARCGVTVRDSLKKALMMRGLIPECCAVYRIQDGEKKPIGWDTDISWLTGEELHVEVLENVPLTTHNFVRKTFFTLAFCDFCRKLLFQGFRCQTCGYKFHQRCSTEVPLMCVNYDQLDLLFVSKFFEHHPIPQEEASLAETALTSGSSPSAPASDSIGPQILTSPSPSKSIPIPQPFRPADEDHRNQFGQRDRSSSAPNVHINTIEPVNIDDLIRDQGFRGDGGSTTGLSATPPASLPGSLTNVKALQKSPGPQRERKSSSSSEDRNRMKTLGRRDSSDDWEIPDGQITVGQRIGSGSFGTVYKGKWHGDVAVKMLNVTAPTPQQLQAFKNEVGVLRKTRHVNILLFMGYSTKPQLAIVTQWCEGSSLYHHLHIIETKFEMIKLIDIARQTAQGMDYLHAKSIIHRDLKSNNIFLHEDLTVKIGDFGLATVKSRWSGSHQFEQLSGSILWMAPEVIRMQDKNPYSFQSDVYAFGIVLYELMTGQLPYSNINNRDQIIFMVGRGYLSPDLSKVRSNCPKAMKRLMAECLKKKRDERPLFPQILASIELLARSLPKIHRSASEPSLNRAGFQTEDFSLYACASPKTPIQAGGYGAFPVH
RAF proto-oncogene serine/threonine-protein kinase (Homo sapiens), sequence (P04049 whole entry): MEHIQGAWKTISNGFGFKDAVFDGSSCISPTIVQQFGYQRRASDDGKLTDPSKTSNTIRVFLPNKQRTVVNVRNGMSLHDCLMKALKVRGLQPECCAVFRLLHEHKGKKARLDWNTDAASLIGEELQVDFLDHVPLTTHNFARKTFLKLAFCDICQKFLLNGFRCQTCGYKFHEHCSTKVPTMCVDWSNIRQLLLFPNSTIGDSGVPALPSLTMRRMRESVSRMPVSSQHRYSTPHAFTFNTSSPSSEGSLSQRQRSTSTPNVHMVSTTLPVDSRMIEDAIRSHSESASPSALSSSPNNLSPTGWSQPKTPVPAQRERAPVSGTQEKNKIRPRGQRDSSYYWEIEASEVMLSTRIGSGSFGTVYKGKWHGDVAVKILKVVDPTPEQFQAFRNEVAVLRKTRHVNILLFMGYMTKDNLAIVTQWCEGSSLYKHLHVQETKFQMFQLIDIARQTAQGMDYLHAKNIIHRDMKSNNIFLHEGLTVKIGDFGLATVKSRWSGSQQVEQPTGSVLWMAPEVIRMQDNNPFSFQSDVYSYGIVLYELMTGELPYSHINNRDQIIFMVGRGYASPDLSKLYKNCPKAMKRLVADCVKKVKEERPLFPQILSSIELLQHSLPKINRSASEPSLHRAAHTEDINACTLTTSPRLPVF
Serine/threonine-protein kinase B-raf (Homo sapiens), P15056 [V600E], sequence (P15056 whole entry V600E): as the sequence (P15056 whole entry) above, with V600E counted along it
Tyrosine-protein kinase Yes (Homo sapiens), sequence (P07947 2-543 limits assumed): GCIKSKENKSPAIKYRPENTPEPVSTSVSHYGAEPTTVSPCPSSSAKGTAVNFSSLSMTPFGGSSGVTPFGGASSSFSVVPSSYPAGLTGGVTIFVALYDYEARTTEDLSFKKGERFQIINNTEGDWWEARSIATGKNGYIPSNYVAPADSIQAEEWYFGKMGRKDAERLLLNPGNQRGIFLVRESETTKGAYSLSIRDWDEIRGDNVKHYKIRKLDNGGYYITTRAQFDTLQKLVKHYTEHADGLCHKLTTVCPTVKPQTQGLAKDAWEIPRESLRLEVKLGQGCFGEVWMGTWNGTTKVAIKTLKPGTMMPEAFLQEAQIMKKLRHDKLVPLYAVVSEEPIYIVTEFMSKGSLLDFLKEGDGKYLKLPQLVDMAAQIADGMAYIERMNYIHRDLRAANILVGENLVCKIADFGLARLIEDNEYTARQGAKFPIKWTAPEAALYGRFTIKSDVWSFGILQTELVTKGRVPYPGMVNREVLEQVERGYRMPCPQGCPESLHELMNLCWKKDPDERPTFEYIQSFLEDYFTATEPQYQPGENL

For orientation: inhibition means the relative decrease from the control value, in per cent. For `O=C(Nc1ccc(Oc2ccc3[nH]c(NC(=O)c4ccco4)nc3c2)cc1)Nc1cc(C(F)(F)F)ccc1F`, the inhibition was 37.4% in assay [1]; 0.93% in assay [2]; 21.9% in [3]; -9.02% in [4]; 4.64% in assay [5]; 60.7% in assay [6]. In addition, the inhibition in [7] is 3.75%; in assay [8], 72.5%; in assay [9] it was -0.98%.
For the molecule `CCOc1nccc2c1nc(-c1nonc1N)n2CC`, the inhibition was 5.64% in assay [1]; 2.27% in assay [2]; 6.31% in assay [3]; 2.73% in assay [10]; 1.9% in [4]; 2.88% in assay [5]. For the same molecule, the inhibition in [6] is 2.64%; in [7], 3.44%; in assay [8], 2.45%; in assay [9], -1.34%.
Take `O=S(=O)(CCOCc1ccc(-c2ccc3ncnc(Nc4ccc(OCc5cccc(F)c5)c(Cl)c4)c3c2)o1)c1ccccc1`: the inhibition in assay [1] is -0.33%; in assay [2], -1.93%; in [3] it was 2.61%; in [10], -5.44%; in [4] it was 0.81%; in assay [5], 2.33%. Besides, the inhibition in assay [6] is 3.21%; in assay [7], 2.43%; in assay [8] it was 3.05%; in [9], -0.94%.
As to `O=C1Nc2ccccc2/C1=C/Nc1ccc2[nH]c(=O)[nH]c2c1`, the inhibition is 21.6% in assay [1]; 6.92% in [2]; 27.2% in assay [3]; 3.11% in assay [10]; 7.45% in assay [4]; 9.63% in [5]. Also, the inhibition in [6] was 10.4%; in assay [7] it was 8.7%; in assay [8], 8.75%; in assay [9], 0.68%.
As to `COc1cccc(-n2nc(C)c3c(N/N=C(\C)c4ccncc4)ncnc32)c1`, the inhibition is 2.25% in [1]; 1.18% in assay [2]; 0.82% in assay [3]; 0.82% in assay [10]; 2.35% in assay [4]; 0.14% in [5]. Moreover, the inhibition in assay [6] was -1.61%; in assay [7], 0.28%; in assay [8], -0.78%; in assay [9], -2.44%.
With `COc1cccc(-n2ncc3c(N/N=C/c4ccc(C)cc4)ncnc32)c1`, the inhibition in [1] turned out to be 4.49%; in [2] it was 4.03%; in assay [3], 13.8%; in assay [10] it was 3.63%; in assay [4], 11%; in assay [5], 7.21%. For the same molecule, the inhibition is 11.2% in assay [6], 4.78% in assay [7], 6.08% in [8] and 7.72% in assay [9].
Turning to `CS(=O)(=O)CCNCc1nc(-c2ccc3ncnc(Nc4ccc(OCc5cccc(C(F)(F)F)c5)cc4)c3c2)cs1`, the inhibition in assay [1] is 1.66%; in assay [2] it was 1.94%; in assay [3] it was 3.56%; in assay [10] it was 1.5%; in assay [4] it was 0.78%; in assay [5] it was 1.81%. In addition, the inhibition in [6] was 2.12%; in assay [7], 2.15%; in assay [8], -0.18%; in assay [9], 0.97%.
For the molecule `COC(=O)Nc1nc2cc(Oc3ccc(NC(=O)Nc4cccc(Br)c4)cc3)ccc2[nH]1`, the inhibition in assay [1] came to 15.3%; in [2], 4.4%; in assay [3] it was 6.98%; in assay [10] it was 5.03%; in [4] it was 3.22%; in assay [5] it was 13%. In addition, the inhibition in [6] is 20.6%; in [7], 11.3%; in assay [8], 20.8%; in assay [9], -5.74%.
For `COc1ccc2ncnc(Nc3ccc(OCc4ccccc4)cc3)c2c1`, the inhibition turned out to be 3.15% in assay [1]; 5.76% in assay [2]; 22.9% in assay [3]; 1.97% in assay [10]; 1.84% in assay [4]; 3.6% in assay [5]. The inhibition is 2.93% in assay [6], 3.51% in assay [7], 2.24% in [8] and -0.56% in assay [9].
As for `Nc1nccc(-c2c(-c3ccc(F)cc3)nn3cc(C(F)(F)F)ccc23)n1`, the inhibition in assay [1] is 1.24%; in assay [2], 0.91%; in [3], 1.92%; in assay [10], -0.68%; in [4], -1.16%; in [5], 0.06%. In addition, the inhibition in assay [6] was 0.3%; in assay [7], 0.14%; in [8], -0.28%; in [9] it was -3.59%.
As to `Cc1ccc(O)cc1Nc1ccnc2ccc(S(C)(=O)=O)cc12`, the inhibition in [1] was 19.1%; in assay [2], 89.3%; in [3], 99%; in assay [10], 2.4%; in assay [4] it was 1.31%; in assay [5], 15.3%. For the same molecule, the inhibition in assay [6] was 32.5%; in assay [7], 13.8%; in [8], 26%; in assay [9] it was -4.03%.
Regarding `CN(c1ccc(NC(=O)Nc2ccc(OC(F)(F)F)cc2)cc1)c1ccnc(Nc2cccc(S(N)(=O)=O)c2)n1`, the inhibition in assay [1] is 27.2%; in assay [2], 15.5%; in assay [3], 65.2%; in [10], -0.16%; in [4], 3.87%; in assay [5], 5.02%. Also, the inhibition in assay [6] is 22.7%; in [7] it was 4.82%; in assay [8] it was 18%; in [9], -2.25%.
As for `CCS(=O)(=O)c1ccc(OC)c(Nc2nccc(N(C)c3ccc4c(C)n[nH]c4c3)n2)c1`, the inhibition in assay [1] was found to be 7.2%; in assay [2], 29.3%; in [3], 73.9%; in assay [10], 0.81%; in assay [4], 2.48%; in [5], 6.4%. The inhibition was determined as 8.1% in assay [6], 5.33% in [7], 5.98% in [8] and 1.8% in assay [9].
Consider `Cc1ccc(Nc2ccnc(Nc3cccc(C(N)=O)c3)n2)cc1O`, for which the inhibition in assay [1] is 55%; in [2], 33.5%; in assay [3] it was 78.5%; in assay [10] it was -1.9%; in [4], 6.83%; in [5], 6.53%. The inhibition in assay [6] was 10.4%; in [7], 5.95%; in assay [8] it was 8.26%; in assay [9], 6.98%.
Regarding `COc1cc2ncnc(Nc3ccc4c(cnn4Cc4ccccc4)c3)c2cc1OC`, the inhibition in [1] was 12.6%; in assay [2], 39.4%; in assay [3], 79.9%; in assay [10], -3.74%; in assay [4], 2.96%; in assay [5] it was 3.75%. Further, the inhibition in assay [6] was 3.3%; in assay [7], 2.5%; in assay [8], 1.8%; in assay [9], 0.11%.
As for `Nc1nccc(-c2c(-c3ccc(F)cc3)ncn2CCCN2CCOCC2)n1`, the inhibition is 5.61% in [1]; 2.87% in [2]; 9.05% in assay [3]; -2.08% in assay [10]; 1.23% in assay [4]; 5.83% in assay [5]. The inhibition in assay [6] was 6.07%; in assay [7] it was 6.08%; in assay [8] it was 7.12%; in assay [9], 11.6%.
As for `NS(=O)(=O)c1ccc(N/N=C2\C(=O)Nc3ccc(Cl)cc32)cc1`, the inhibition in assay [1] was 5.46%; in assay [2], 1.72%; in assay [3], 3.69%; in assay [10], 1.01%; in assay [4], 3.02%; in assay [5], 4.45%. For the same molecule, the inhibition is 4.35% in assay [6], 5.27% in assay [7], 4.36% in assay [8] and -0.52% in assay [9].
